Drawing on PubChem BioAssay (EPA / NIEHS), this text covers outcome and AC50 for 6 molecules.

The AC50 is the concentration giving half of the maximal activity seen.

Records with an inconclusive call do not appear. Active and inactive are the calls of the source. How the source made its calls, unless noted: active means hit-call score of the fitted dose curve at least 0.9, where 1 is the maximum; inactive means score below 0.9.

In assay [1] the target is human Vitamin D Receptor (VDR), VDR (gene 7421) (UniProt P11473). Kind of assay: ATG_VDR_TRANS: Attagene TRANS-FACTORIAL HepG2 Assay for human Vitamin D Receptor (VDR) (AID 2283022; active means hit-call score of the fitted dose curve at least 0.9, where 1 is the maximum). Put shortly: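 Steps: transfect HepG2 with GAL4-UAS-driven reporter constructs; dose compounds 24 h; isolate RNA, reverse-transcribe, PCR-amplify with 6-FAM-labelled primer extension and HpaI digestion; quantify fragments by capillary electrophoresis relative to DMSO.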
Sequence of human Vitamin D Receptor (VDR), VDR (gene 7421) (P11473 whole entry, looked up, the tested form may be a part): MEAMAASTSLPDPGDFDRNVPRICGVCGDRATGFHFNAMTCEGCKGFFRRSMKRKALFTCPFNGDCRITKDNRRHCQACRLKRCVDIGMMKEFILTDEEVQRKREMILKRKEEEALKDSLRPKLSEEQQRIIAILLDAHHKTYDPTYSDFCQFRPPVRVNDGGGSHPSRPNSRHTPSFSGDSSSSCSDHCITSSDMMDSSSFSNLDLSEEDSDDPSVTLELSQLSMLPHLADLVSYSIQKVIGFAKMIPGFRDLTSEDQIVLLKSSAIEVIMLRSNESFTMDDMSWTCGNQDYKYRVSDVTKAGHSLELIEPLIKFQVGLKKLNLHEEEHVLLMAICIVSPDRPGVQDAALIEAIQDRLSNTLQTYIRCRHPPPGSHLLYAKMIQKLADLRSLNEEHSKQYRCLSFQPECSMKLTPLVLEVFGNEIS

A short description of assay [2]: BSK_3C_SRB: Viability Assessment in the BioMAP Diversity Plus: 3C Assay (AID 2283023).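 Further: fitted both ways against DMSO so a hit may be signal rise or drop.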 To be noted: primary human endothelial cells (HUVEC). Put shortly: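 Absorbance at 560 nm of sulforhodamine B-stained (0.1%) total protein served as a cytotoxicity readout in human umbilical vein endothelial cells, 24 h after chemical treatment. Signal was fitted bidirectionally relative to DMSO.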

Read-out in assay [3]: Matrix Metallopeptidase 1 (MMP1), MMP1 (gene 4312)
Kind of assay: BSK_BE3C_MMP1: BioMAP Diversity Plus: BE3C Assay for Matrix Metallopeptidase 1 (MMP1) Biomarker Activity (AID 2283024). To be noted: primary human bronchial epithelial cells; actives raise or lower the signal. Put shortly:
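ELISA measurement of MMP-1 after 24 h compound exposure of primary human bronchial epithelial cells. Changes in either direction fitted relative to DMSO; parallel SRB staining checked overt cytotoxicity.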

The nature of assay [4]: BSK_3C_Vis: BioMAP Diversity Plus: 3C Assay for Morphology Visualization (AID 2283025).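 Further: fitted both ways so gain or loss versus DMSO counts.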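 On AC50: light microscopy image of cell morphology used as background control.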 To be noted: primary human endothelial cells (HUVEC). Put shortly:
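Light-microscopy visualization of HUVEC cultures at 24 h post-treatment, with DMSO as baseline for bidirectional fitting.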

Read-out in assay [5]: Pselectin, SELP (gene 6403)
Kind of assay: BSK_4H_Pselectin: BioMAP Diversity Plus: 4H Assay for Pselectin Biomarker Activity (AID 2283026). Conditions: primary human endothelial cells (HUVEC); actives raise or lower the signal. Put shortly:
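ELISA of surface P-selectin on HUVEC, 24 h after dosing, with parallel SRB staining (0.1% after 10% TCA fixation, 560 nm) for overt cytotoxicity. Activity fitted in both directions relative to DMSO.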

Assay [6] in a line: BSK_4H_SRB: Viability Assessment in the BioMAP Diversity Plus: 4H Assay (AID 2283027).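 Further: cells exposed to compound for 24 h before staining.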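 On AC50: curves fitted both ways versus DMSO so AC50 may be loss or gain.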 To be noted: primary human endothelial cells (HUVEC). Put shortly:
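Cytotoxicity readout: sulforhodamine B (0.1%) staining of total protein after 10% TCA fixation, measured at 560 nm in human umbilical vein endothelium at 24 h. DMSO set the baseline; fitting was bidirectional.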

Assay [7] in a line: BSK_BE3C_SRB: Viability Assessment in the BioMAP Diversity Plus: BE3C Assay (AID 2283028). To be noted: primary human bronchial epithelial cells. Put shortly:
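Cells (human bronchial epithelial, primary) are treated with chemicals, and after 24 h the parallel cultures are fixed in 10% TCA. These are then stained with 0.1% SRB and read at 560 nm. Gain or loss of signal is fitted relative to DMSO.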

Read-out in assay [8]: Thrombomodulin, THBD (gene 7056)
Kind of assay: BSK_3C_Thrombomodulin: BioMAP Diversity Plus: 3C Assay for Thrombomodulin Biomarker Activity (AID 2283029). Conditions: primary human endothelial cells (HUVEC); actives raise or lower the signal. Put shortly: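 ELISA measurement of thrombomodulin on HUVEC surface 24 h after chemical dosing; activity fitted in both directions relative to DMSO vehicle.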

Read-out in assay [9]: Urokinase-type plasminogen activator receptor (uPAR), PLAUR (gene 5329)
Kind of assay: BSK_4H_uPAR: BioMAP Diversity Plus: 4H Assay for Urokinase-type plasminogen activator receptor (uPAR) Biomarker Activity (AID 2283030). Conditions: primary human endothelial cells (HUVEC); actives raise or lower the signal. Put shortly:
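Cell-surface uPAR ELISA signal, measured 24 h after dosing human umbilical vein endothelial cells, was analyzed with bidirectional fitting relative to DMSO. Parallel SRB staining of total protein tracked overt cytotoxicity.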

Read-out in assay [10]: Vascular endothelial growth factor receptor 2 (Homo sapiens) (UniProt P35968)
Kind of assay: BSK_4H_VEGFRII: BioMAP Diversity Plus: 4H Assay for Vascular endothelial growth factor receptor 2 (VEGFR2) Biomarker Activity (AID 2283031).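 On AC50: cell-surface VEGFR2 protein level quantified by ELISA.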 Conditions: primary human endothelial cells (HUVEC); actives raise or lower the signal. Put shortly: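 ELISA read-out of VEGFRII in primary human umbilical vein endothelium, taken 24 h after chemical treatment. Responses are expressed relative to DMSO, with bidirectional fitting.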

Read-out in assay [11]: Human Leukocyte Antigen - DR isotype (HLADR), HLA-DRA (gene 3122)
Kind of assay: BSK_BE3C_HLADR: BioMAP Diversity Plus: BE3C Assay for Human Leukocyte Antigen - DR isotype (HLADR) Biomarker Activity (AID 2283032). Conditions: primary human bronchial epithelial cells; actives raise or lower the signal. Put shortly: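 Cell-surface HLA-DR ELISA readout at 24 h after dosing in the BE3C primary human lung bronchial epithelial system; gain or loss of signal against DMSO, with parallel sulforhodamine B staining of total protein for overt cytotoxicity.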

Read-out in assay [12]: Vascular cell adhesion molecule 1 (VCAM1), VCAM1 (gene 7412)
Kind of assay: BSK_4H_VCAM1: BioMAP Diversity Plus: 4H Assay for Vascular cell adhesion molecule 1 (VCAM1) Biomarker Activity (AID 2283033).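 On outcome: cell-surface VCAM-1 protein measured by ELISA.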 Conditions: primary human endothelial cells (HUVEC); actives raise or lower the signal. Put shortly:
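VCAM-1 ELISA read 24 h after chemical dosing of HUVEC in the BioMAP 4H system, with gain or loss of signal fitted relative to DMSO. Parallel SRB staining (560 nm) checked overt cytotoxicity.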

Read-out in assay [13]: Interferon-gamma inducible Protein 10 (IP10), CXCL10 (gene 3627)
Briefly: BSK_BE3C_IP10: BioMAP Diversity Plus: BE3C Assay for Interferon-gamma inducible Protein 10 (IP10) Biomarker Activity (AID 2283034). Conditions: primary human bronchial epithelial cells; actives raise or lower the signal. Put shortly: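 IP-10 quantified by ELISA in human primary bronchial epithelial cell cultures at 24 hours post-dosing. Gain or loss of signal fitted relative to DMSO; parallel SRB staining assessed overt cytotoxicity.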

Read-out in assay [14]: Monokine induced gamma interferon (MIG), CXCL9 (gene 4283)
Kind of assay: BSK_BE3C_MIG: BioMAP Diversity Plus: BE3C Assay for Monokine induced gamma interferon (MIG) Biomarker Activity (AID 2283035). To be noted: primary human bronchial epithelial cells; actives raise or lower the signal. Put shortly:
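hu bronchial epithelial 1° cells, 24 h cpd; MIG by ELISA; bidirectional fit, DMSO = baseline.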

Read-out in assay [15]: Transforming growth factor beta 1 (TGFb1), TGFB1 (gene 7040)
Kind of assay: BSK_BE3C_TGFb1: BioMAP Diversity Plus: BE3C Assay for Transforming growth factor beta 1 (TGFb1) Biomarker Activity (AID 2283036;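 further: TGF-b1 protein level measured by ELISA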). To be noted: primary human bronchial epithelial cells; actives raise or lower the signal. Put shortly: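 ELISA readout of TGF-b1 from human lung bronchial epithelial primary cells, taken 24 h post-treatment. Gain or loss of signal fitted relative to DMSO baseline, with parallel SRB staining for overt cytotoxicity.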

Read-out in assay [16]: Plasminogen activator inhibitor-1 (PAI1), SERPINE1 (gene 5054)
Briefly: BSK_BE3C_PAI1: BioMAP Diversity Plus: BE3C Assay for Plasminogen activator inhibitor-1 (PAI1) Biomarker Activity (AID 2283037). Conditions: primary human bronchial epithelial cells; actives raise or lower the signal. Put shortly: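 PAI-1 was measured by ELISA in human primary bronchial epithelial cultures 24 h after chemical dosing, with cytotoxicity checked by SRB total-protein staining in parallel cultures. Activity was fitted in both directions relative to DMSO.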

Read-out in assay [17]: urokinase plasminogen activator (uPA), PLAU (gene 5328)
Kind of assay: BSK_BE3C_uPA: BioMAP Diversity Plus: BE3C Assay for urokinase plasminogen activator (uPA) Biomarker Activity (AID 2283038).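 On outcome: uPA protein level quantified by ELISA in cell cultures; uPA read one day after compound addition.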 To be noted: primary human bronchial epithelial cells; actives raise or lower the signal. Put shortly:
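Bronchial epithelial cells (human, primary); chemical 24 h; uPA by ELISA; bidirectional fit vs DMSO. SRB (0.1%, after 10% TCA fixation, 560 nm) in parallel cultures for cytotoxicity.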

Read-out in assay [18]: Urokinase-type plasminogen activator receptor (uPAR), PLAUR (gene 5329)
Kind of assay: BSK_BE3C_uPAR: BioMAP Diversity Plus: BE3C Assay for Urokinase-type plasminogen activator receptor (uPAR) Biomarker Activity (AID 2283039).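 On outcome: cells exposed to compound for one day before measurement.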 To be noted: primary human bronchial epithelial cells; actives raise or lower the signal. Put shortly:
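uPAR levels were measured by ELISA after 24 h compound treatment of primary human bronchial epithelial cells, fitted in both directions relative to DMSO. Parallel SRB staining served as the cytotoxicity read-out.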

Read-out in assay [19]: Interleukin-6 (IL6), IL6 (gene 3569)
Kind of assay: BSK_CASM3C_IL6: BioMAP Diversity Plus: CASM3C Assay for Interleukin-6 (IL6) Biomarker Activity for (AID 2283040). To be noted: primary human coronary artery smooth muscle cells; actives raise or lower the signal.

Read-out in assay [20]: Tissue plasminogen activator (tPA), PLAT (gene 5327)
Kind of assay: BSK_BE3C_tPA: BioMAP Diversity Plus: BE3C Assay for Tissue plasminogen activator (tPA) Biomarker Activity (AID 2283041).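 Further: tPA level quantified by ELISA one day after compound addition.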 To be noted: primary human bronchial epithelial cells; actives raise or lower the signal. Put shortly: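 tPA measured by ELISA 24 h after dosing human primary bronchial epithelial cells (BE3C system). Changes in either direction were fitted against DMSO. Parallel cultures were stained with SRB to flag overt cytotoxicity.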

As for `Cc1ccc(C(C)C)cc1`, the result in assay [1], in assay [2], in [3], in [4], in assay [5] and in assay [6] was inactive. For the same molecule, the result in assay [7], in assay [8], in assay [9], in assay [10], in assay [11] and in [12] was inactive. Besides, the outcome in assay [13], in assay [14], in assay [15], in assay [16], in [17] and in [18] was inactive. The outcome in [19] and in assay [20] was inactive.
As for `O=CCCCC=O`, the molecule was called inactive in assay [1], in assay [3], in [4], in assay [6], in assay [7] and in assay [8]. Also, the result in [9], in [10], in assay [13], in assay [14], in [15] and in assay [17] was inactive. In assay [19], the result was inactive. The half-maximal activity concentration (AC50) in assay [2] is 31.7 µM (active); in assay [5], 30.7 µM (active); in [11] it was 33.5 µM (active); in assay [12], 31.5 µM (active); in assay [16] it was 32.8 µM (active).
Consider `CCN(Cc1cccnc1)C(=O)c1cccc(Cl)c1[C@]1(C)C(=O)N(Cc2ccc(OC)cc2OC)c2ccc(Cl)cc21`, for which the molecule was classed as inactive in [1], in assay [3], in [7], in [8], in assay [11] and in [12]. Further, the result in [14], in assay [15] and in assay [20] was inactive. In addition, the AC50 in assay [2] was 6.28 µM (active); in assay [4], 4.34 µM (active); in assay [5] it was 4.73 µM (active); in assay [6], 5.38 µM (active); in assay [9] it was 5.48 µM (active); in assay [10] it was 6.81 µM (active). Also, the AC50 is 12.1 µM (active) in assay [13]; 3.79 µM (active) in [16]; 5.67 µM (active) in assay [17]; 6.94 µM (active) in assay [18]; 12.3 µM (active) in assay [19].
On to `CCCCOC(=O)c1ccc(O)cc1`, for which the molecule was classed as inactive in assay [1], in assay [2], in assay [3], in [4], in assay [5] and in assay [6]. Besides, the outcome in assay [7], in assay [8], in [9], in assay [10], in assay [12] and in [13] was inactive. Moreover, the result in assay [14], in assay [15], in assay [16], in assay [17], in assay [18] and in assay [19] was inactive.
For the molecule `CC[C@H](NC(=O)c1cc(F)ccc1NS(=O)(=O)c1cccc2cccnc12)c1ccccc1`, the molecule was classed as inactive in [1], in assay [2], in assay [3], in assay [4], in assay [5] and in [6]. Further, the outcome in [7], in [8], in assay [9], in assay [10], in assay [11] and in assay [12] was inactive. Also, the result in assay [13], in assay [14], in assay [15], in assay [16], in assay [17] and in assay [19] was inactive.
`COc1cccc([C@H](O)C2CCN(CCc3ccc(F)cc3)CC2)c1OC`: the outcome in [1], in assay [2], in assay [3], in assay [4], in assay [6] and in [7] was inactive. For the same molecule, the result in assay [8], in assay [10], in assay [11], in assay [13], in assay [14] and in [15] was inactive. Moreover, the outcome in [16], in [17], in assay [18] and in assay [19] was inactive. Further, the figures for the AC50 in assay [5], in assay [9] and in assay [12] were 6.42 µM (active), 0.228 µM (active) and 12.9 µM (active), respectively.
